Test results reported in PubChem BioAssay.

Experiments:
[1] = biological target: Tumor necrosis factor receptor superfamily member 10B (Homo sapiens) (UniProt O14763); test: caspase-8 TRAIL sensitization, hit retest, confirmation, cell-based, NB7+caspase-8, with/without TRAIL, luminescence panel (AID 651596); details: NB7 neuroblastoma + caspase-8, TRAIL sensitization, luminescence viability, with TRAIL, mean of runs, at 10 µM, stronger effect = higher value
[2] = as above; details: NB7 neuroblastoma + caspase-8, without TRAIL, luminescence viability, without TRAIL, mean of runs, at 10 µM
[3] = biological target: Tumor necrosis factor receptor superfamily member 10B (Homo sapiens) (UniProt O14763); test: TRAIL sensitizers in caspase-8 expressing neuroblastoma cells, dose response, NB7 cells plus caspase-8, luminescence, panel (AID 652002); details: NB7 neuroblastoma +caspase-8, TRAIL sensitization, luminescence viability, NB7+Caspase-8, with TRAIL, run 1; at 12.5 µM (top of the series)
[4] = biological target: Tumor necrosis factor receptor superfamily member 10B (Homo sapiens) (UniProt O14763); test: as above; details: NB7 neuroblastoma +caspase-8, TRAIL sensitization, luminescence viability, NB7+Caspase-8, with TRAIL, run 2; at 12.5 µM (top of the series)
[5] = as above; details: NB7 neuroblastoma +caspase-8, no TRAIL, compound-alone cytotoxicity counter-screen, luminescence viability, NB7+Caspase-8, run 1; at 12.5 µM (top of the series) unless noted
[6] = as above; details: NB7 neuroblastoma +caspase-8, no TRAIL, compound-alone cytotoxicity counter-screen, luminescence viability, NB7+Caspase-8, run 2; at 12.5 µM (top of the series) unless noted

Tumor necrosis factor receptor superfamily member 10B (Homo sapiens), sequence (O14763 whole entry, looked up): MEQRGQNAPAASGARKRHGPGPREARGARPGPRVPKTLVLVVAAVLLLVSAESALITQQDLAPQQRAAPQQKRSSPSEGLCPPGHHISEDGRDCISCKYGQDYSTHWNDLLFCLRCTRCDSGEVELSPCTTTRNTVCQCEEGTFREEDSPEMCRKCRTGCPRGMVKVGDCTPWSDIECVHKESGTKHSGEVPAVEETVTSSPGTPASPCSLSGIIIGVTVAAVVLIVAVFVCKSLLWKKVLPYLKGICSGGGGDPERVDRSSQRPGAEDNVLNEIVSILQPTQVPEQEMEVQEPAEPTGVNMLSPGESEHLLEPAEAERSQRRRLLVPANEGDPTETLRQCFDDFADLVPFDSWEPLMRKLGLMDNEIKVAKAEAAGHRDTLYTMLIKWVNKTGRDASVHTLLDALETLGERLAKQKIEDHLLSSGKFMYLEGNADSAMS

**Q.** For COc1cc(SC#N)ccc1N=Cc1c(C)[nH]n(-c2ccc(Cl)cc2)c1=O, which activity [1] is on record?
**A.** 66.9%

**Q.** What about the activity [2] of the same compound?
**A.** 41.2%

**Q.** And the activity, % sensitization [3]?
**A.** -29.2%

**Q.** And the activity, % sensitization [4]?
**A.** -11.6%

**Q.** What about the activity, % sensitization [5] of the same compound?
**A.** -15.4%

**Q.** And the activity, % sensitization [6]?
**A.** -20.1%

**Q.** With O=C(NC(=O)c1ccccc1)Nc1ccccc1 as the compound, how does the activity [1] read?
**A.** 54.2%

**Q.** And the activity [2]?
**A.** 49.9%

**Q.** What about the activity, % sensitization [3] of the same compound?
**A.** 28.7%

**Q.** And the activity, % sensitization [4]?
**A.** 6.32%

**Q.** And the activity, % sensitization [5]?
**A.** 7.63%

**Q.** What about the activity, % sensitization [6] of the same compound?
**A.** -8.56%

**Q.** What does the source list for CN(C)S(=O)(=O)c1ccc(C(=O)Nc2nnc(SCC(=O)NCC3CCCO3)s2)cc1 (centres undefined)?
**A.** activity [1]: 49.1%; activity [2]: 38.5%; activity, % sensitization [3]: 30%; activity, % sensitization [4]: 32.3%; activity, % sensitization [5]: 4.27%; activity, % sensitization [6]: 28.4%

**Q.** For COc1cccc(NC(=O)c2ccc3c(c2)OCO3)c1, which activity [1] is on record?
**A.** 51.7%

**Q.** And the activity [2]?
**A.** 30.6%

**Q.** What about the activity, % sensitization [3] of the same compound?
**A.** 51%

**Q.** What about the activity, % sensitization [4] of the same compound?
**A.** 42.7%

**Q.** And the activity, % sensitization [5]?
**A.** 48%

**Q.** And the activity, % sensitization [6]?
**A.** 32.2%

**Q.** Which activity [1] does the source give for Cc1cccc2nc(=S)n(C(=O)c3ccco3)n12 here?
**A.** 54.6%

**Q.** And the activity [2]?
**A.** 44.5%

**Q.** What about the activity, % sensitization [3] of the same compound?
**A.** -5.2%

**Q.** And the activity, % sensitization [4]?
**A.** -6.02%

**Q.** What about the activity, % sensitization [5] of the same compound?
**A.** -1.17%

**Q.** And the activity, % sensitization [6]?
**A.** -18.3%

**Q.** What does the source list for O=C(Oc1c(CN2CCOCC2)cc(Cl)c2cccnc12)c1cccs1?
**A.** activity [1]: 53.1%; activity [2]: 53.5%; activity, % sensitization [3]: 24.4%; activity, % sensitization [4]: 44.5%; activity, % sensitization [5]: 8.65%; activity, % sensitization [6]: -4.1%

**Q.** For CC(C)C[C@H](NC(=O)c1nc[nH]c1C(=O)N[C@@H](CCCCNC(=O)OC(C)(C)C)C(=O)OC(C)(C)C)C(=O)OCc1ccccc1, which activity [1] is on record?
**A.** 77.7%

**Q.** And the activity [2]?
**A.** 20.4%

**Q.** What about the activity, % sensitization [3] of the same compound?
**A.** -36.8%

**Q.** What about the activity, % sensitization [4] of the same compound?
**A.** -15.7%

**Q.** What about the activity, % sensitization [5] of the same compound?
**A.** -4.5%

**Q.** And the activity, % sensitization [6]?
**A.** -28.8%

**Q.** Which results are given for CC1(Cc2ccc(OC(F)(F)F)cc2)C(=O)Nc2ccc(S(=O)(=O)NC3CCCCC3)cc21 (centres undefined)?
**A.** activity [1]: 46.4%; activity [2]: 31%; activity, % sensitization [3]: -0.836%; activity, % sensitization [4]: -0.606%; activity, % sensitization [5]: 23.3%; activity, % sensitization [6]: 28.2%

**Q.** With COCCNc1c(-c2cc3ccc(C)c(C)c3[nH]c2=O)nc2ccccn12 as the compound, how does the activity [1] read?
**A.** 64.9%

**Q.** And the activity [2]?
**A.** 47.6%

**Q.** What about the activity, % sensitization [3] of the same compound?
**A.** 60.1%

**Q.** And the activity, % sensitization [4]?
**A.** 54.8%

**Q.** And the activity, % sensitization [5]?
**A.** -1.27%

**Q.** What about the activity, % sensitization [6] of the same compound?
**A.** 53.5%
